Shown are actives, neighbours in structure and some others; about 1.9% of the full set was active somewhere.
PKM2 act: PKM2 (human) enzyme activation | P14618 | purified PKM2, Kinase-Glo ATP luminescence, activation; response scale: 0% is enzyme alone, no compound | Potency, µM (highest dose often 57.5 µM), without a hit: top-dose activation, usual class: activators | 260,000 tested, 0.34% active | AID 1631; also: potency is read from the fitted curve at half-maximal effect; % is scaled to controls: 0 for no effect and ±100 for the full control effect; nearly all actives have a fitted effect of over 55% in size
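Purified hPK-M2 (>95%) run at intermediate activity with 0.1 mM ADP and 0.5 mM PEP in 50 mM imidazole pH 7.2, KCl, MgCl2; 1 h room temperature. ATP formed read by Kinase-Glo luminescence; normalized to uninhibited and no-enzyme controls.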
IL-2 act: activates IL-2 in a cell-based reporter assay | IL-2 activation reporter assay, cell-based qHTS; stimulated with anti-CD3/CD4/CD28 beads; in transgenic mouse T cells | 360,000 tested, 0.065% active | activation, % (series mostly up to about 46 µM); in the data active = activation above about 50%; inconclusive = mostly about 30% to 49%; also: 0% is about no effect
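Readout: EGFP and DsRed signals by fluorescent plate cytometry. Unstimulated transgenic mouse T cells received compound 60 min before antibody-bead stimulation, then incubated 18 h at 37 degrees C.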
Pin1 inhibitor: human Pin1 inhibition | Q13526 | 390,000 tested, 0.009% active | Pin1 FP peptide displacement, HiFluor488, 10 min | AID 504891 | Potency, µM (series often up to 115 µM), without a hit: at the highest dose activity, negative = inhibition, hits mostly inhibitors; active = well fitted inhibition curve with a large enough effect in the polarisation, with a control signal flat, not every such curve was filed as active; inconclusive = small, poorly fitted or top-dose-only effect, or effect the other way, or a change in a side signal; inactive = no such curve, though single readings can be large or run the other way; the % refers to the polarisation; also: potency is read from the fitted curve at half-maximal effect; % is scaled to controls: 0 for no effect and ±100 for the full control effect
Target sequence (Q13526 whole entry, looked up): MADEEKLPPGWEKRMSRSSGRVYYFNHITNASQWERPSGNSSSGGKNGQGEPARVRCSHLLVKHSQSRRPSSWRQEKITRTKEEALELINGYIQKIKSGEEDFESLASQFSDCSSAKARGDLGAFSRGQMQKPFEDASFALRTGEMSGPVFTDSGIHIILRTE
Integrin act MD: integrin-mediated muscular dystrophy alleviation activation; alpha7betagal myoblasts, beta-gal FDG fluorescence, 48 h; Potency, µM (titrated, usually from 38.3 µM), for the others: at the top dose activation, actives largely listed as activators; 350,000 tested, 0.064% active; AID 624291;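 also: potency is read from the fitted curve at half-maximal effect; 100% = response of the positive control SU9516; nearly all actives have a fitted effect of over 60% in size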
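Alpha7betagal+/- myoblasts (passage 13) were plated 16-24 hr, then exposed to compounds (1:260 dilution of DMSO stock) for 48 hours at 37C. After MPER lysis, β-galactosidase reporter activity was read as FDG fluorescence (ex 480/em 540) after 30 minutes.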
USP2a inh: inhibitors of human ubiquitin-specific protease USP2a. 330,000 tested, 0.01% active. USP2 core, Ub-CHOP2 coupled fluorogenic reporter, 485/531. O75604. Potency, µM (series often up to 38.3 µM), for the others: at the highest dose activity change, negative = inhibition, actives largely listed as inhibitors;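 also: potency is read from the fitted curve at half-maximal effect; plate controls were DMSO wells for no effect and full inhibition by NEM control for full effect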
Target sequence (O75604 whole entry, looked up): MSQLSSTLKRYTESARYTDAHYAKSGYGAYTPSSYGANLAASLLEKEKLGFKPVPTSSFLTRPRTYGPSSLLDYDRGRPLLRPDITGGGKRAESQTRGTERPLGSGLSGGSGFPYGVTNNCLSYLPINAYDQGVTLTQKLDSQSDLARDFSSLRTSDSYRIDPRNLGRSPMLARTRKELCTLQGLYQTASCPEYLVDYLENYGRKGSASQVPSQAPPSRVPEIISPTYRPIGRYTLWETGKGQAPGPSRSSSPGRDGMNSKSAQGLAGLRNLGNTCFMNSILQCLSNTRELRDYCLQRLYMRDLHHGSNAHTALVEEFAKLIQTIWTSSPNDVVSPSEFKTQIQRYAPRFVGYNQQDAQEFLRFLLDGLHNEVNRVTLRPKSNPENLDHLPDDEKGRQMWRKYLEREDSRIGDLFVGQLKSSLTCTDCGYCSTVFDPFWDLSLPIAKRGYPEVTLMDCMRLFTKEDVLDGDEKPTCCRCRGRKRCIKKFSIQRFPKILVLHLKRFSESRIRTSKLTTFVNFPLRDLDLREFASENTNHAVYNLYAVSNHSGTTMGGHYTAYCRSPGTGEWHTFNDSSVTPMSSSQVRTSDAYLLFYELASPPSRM
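USP2 core (10nM final) preincubated 30min RT with compound in 20mM Tris-HCl pH 8.0, 2mM CaCl2, 2mM beta-mercaptoethanol, 0.05% CHAPS; 25nM Ub-CHOP2 plus 25nM reporter substrate added, fluorescence (Ex485/Em531) read after 60min.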
ClpP mod: qHTS Assay for Activators of ClpP | 340,000 tested, 1.9% active | Potency, µM (titrated, usually from 57.5 µM), without a hit: at the highest dose activity change, negative = active | purified B. subtilis ClpP, FRET peptide cleavage, 20 min | AID 651965, 2013 | ATP-dependent Clp protease proteolytic subunit (Bacillus subtilis (strain 168)), P80244; active = well fitted falling curve with a large enough effect; inconclusive = small, poorly fitted or top-dose-only effect; inactive = no such curve, though single readings can be large or run the other way; also: potency is read from the fitted curve at half-maximal effect; the source files actives as falling curves though it sought activators and does not explain the sign; nearly all actives have a fitted effect of over 65% in size
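Buffer: 100 mM Tris/HCl pH8, 100 mM KCl, 0.05% low protease BSA, 2.5% glycerol, 0.01% Tween-20. ClpP 10 microg/mL final; 20 min RT; delta FRET normalized to ADEP and DMSO controls.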
The depositor's hits bear a star; ? = inconclusive; / = no result shown; [ ] = dose if it differs, or a comment. Unless noted, calls follow the shape of the dose curve; as a rule, active = well fitted curve in the direction sought with a large enough effect; inconclusive = small, poorly fitted or top-dose-only effect, or another doubt; inactive = no such curve, though single readings can be large; an effect the other way counts as inactive or inconclusive.

SMILES	PKM2 act	IL-2 act	Pin1 inhibitor	Integrin act MD	USP2a inh	ClpP mod
O=S(=O)(c1cccc(Cl)c1)N1CCN(S(=O)(=O)c2ccc3c(c2)OCCO3)CC1	/	-1	0%	/	0%	/
Nc1ccccc1C(=O)NCc1ccccc1	-6%	-1	-3%	-25%	-6%	28µM*
O=S(=O)(c1ccc2c(c1)OCCO2)N1CCN(Cc2ccc3c(c2)OCO3)CC1	3.5µM*	-2	0%	-6%	-2%	-4%
COc1ccc(CN2CCN(c3cc(C)nc4c5c(C)cc(C)nc5nn34)CC2)cc1F	4%	1	7%	-12%	-1%	11µM*
Nc1nc(N)c2c(Oc3ccc(F)cc3)cccc2n1	/	/	/	/	/	4%
CCOC(=O)c1sc2nc[nH]c(=O)c2c1C	0%	0	-4%	1%	2%	32µM*
COC(=O)c1cc2c(ccn2-c2ccc(F)cc2)n1CC(C)C	9%	-1	3%	-11%	1%	28µM*
Cc1nc2ccc(S(=O)(=O)Nc3ccccc3C)cc2s1	16µM*	-4	1%	-27%	2%	-1%
COc1ccc(S(=O)(=O)N2CCCCCC2)cc1C(=O)Nc1cc(C)ccn1	/	-1	2%	-29%	-2%	-7%
COc1ccc(C2NC(=O)c3ccccc3N2)cc1COc1ccc(NC(C)=O)cc1 (stereo not given)	/	/	-4%	/	/	/
Cc1cc(C)c(C#N)c(=N)o1	-11%	0	?	9%	0%	2.8µM*
CCOC(=O)c1cccc(COC(=O)c2cccc(-c3nnc(-c4ccccc4)o3)c2)c1	0%	1	-4%	33%	1%	32µM*
CCCC(=O)NCCc1cc2ccc(OC)cc2[nH]c1=O	2%	1	-8%	8%	-2%	-28%
OC1CCN(c2c3c(nc4cc(-c5ccc(Cl)cc5)nn24)CCC3)CC1	-5%	0	1%	-9%	0%	14µM*
COc1ccc(CNC(=O)c2cc3oc4ccccc4c3n2C)cc1OC	/	/	16%	/	/	25µM*
C/C(CC(=O)Nc1ccc(N(C)C)cc1)=N\NC(=O)c1ccc(Cl)cc1Cl	0%	2	-6%	-14%	0%	1%
O=C(O)C[C@@H]1C(=O)O[C@@H]2C(COC(=O)c3cc(O)c(O)c(O)c3)O[C@@H](OC(=O)c3cc(O)c(O)c(O)c3)[C@@H](OC(=O)c3cc(O)c(O)c4c3[C@H]1[C@H](O)C(=O)O4)[C@H]2OC(=O)c1cc(O)c(O)c(O)c1 (stereo not given in full)	?	/	/	/	0.89µM*	/
COc1cccc2c1nc(C)c1cc(C)oc12	-4%	-1	1%	-5%	2%	28µM*
Oc1c(Br)cc(Br)cc1CNc1cccc2cccnc12	2%	1	-1%	13µM*	-3%	-3%
COc1ccc(CN(Cc2ccccc2)S(=O)(=O)c2ccccc2)cc1COc1ccc(NC(C)=O)cc1	/	/	3%	/	/	/
Cc1ccc(-n2c3c(cc(C(=O)Nc4ccccc4C(N)=O)c2=O)C(=O)CC(C)(C)C3)cc1	/	/	-2%	/	/	61%
COCCCNC(=O)c1cn(CCOC)c(=O)c2c1c1ccccc1n2C	/	-2	5%	?	0%	4%
Cc1cc(C)cc(OCC(=O)Nc2ccc(-c3nc4ncccc4o3)cc2C)c1	/	/	-1%	/	/	?
Nc1nc(NCCc2ccccc2)c2[nH]cnc2n1	/	/	1%	/	/	-1%
O=C(COc1ccc([N+](=O)[O-])cc1)Nc1cc(S(=O)(=O)N2CCCCC2)ccc1N1CCCCC1	/	0	19%	16%	2%	-2%
SMILES	PKM2 act	IL-2 act	Pin1 inhibitor	Integrin act MD	USP2a inh	ClpP mod
Cc1cc(SCC(=O)OCC(=O)N2CCN(C(=O)c3ccco3)CC2)c(C)cc1Br	25µM*	-4	0%	4%	-4%	1%
N#Cc1c(C(F)(F)F)cc(-c2ccccc2Cl)[nH]c1=O	-11%	1	3%	11%	2%	3.5µM*
COC(=O)C1=C(C)NC(C)=C(C(=O)OC)C1c1cn(-c2ccccc2)nc1-c1ccco1	2%	-2	37%	41%	-1%	28µM*
COc1cc2nc(N3CCCCC3)nc(NC(C)C)c2cc1OC	/	/	/	/	/	4%
Nc1[nH]c(=O)[nH]c(=O)c1N=Cc1ccccc1	/	-2	?	34%	/	28µM*
CC(=O)C1=C(C)NC(SCC(=O)Nc2nc3ccccc3s2)=C(C#N)C1c1ccc(Cl)cc1 (stereo not given)	1%	-2	44%	23%	2%	-18%
C(=Nc1ccc2ccccc2n1)c1ccccn1	/	/	/	/	/	5%
Cc1ccc(OCCC(=O)NNC(=O)c2ccncc2)cc1	/	-2	/	1%	/	-1%
COc1cccc(-c2ccc(C#N)c(OC(=O)c3c(Cl)cccc3Cl)n2)c1	-6%	-4	4%	-58%	-7%	16µM*
CC(=O)Nc1ccc(-c2nc3ccccc3c(=O)o2)cc1	/	0	1%	2%	2%	/
Cc1cc(=O)oc2c3c4c(cc12)OCCN4CCC3	22%	-1	?	2%	11%	22µM*
Cc1ccc(NC(=O)CN2CCN(S(=O)(=O)c3cccs3)CC2)cc1S(=O)(=O)N(C)C	-2%	-1	-1%	-9%	0%	32µM*
COC(=O)c1[nH]c2ccc(Cl)cc2c1NC(=O)CCN1CCOCC1	0%	0	-2%	0%	-1%	?
CS(=O)(=O)c1ccc(C2=C(c3ccccc3)C(=O)OC2)cc1	/	0	0%	/	/	1%
Cc1ccnc2cc(Cl)c(Cl)cc12	/	/	/	/	/	-1%
Cc1cccc(CN2C(=O)N/C(=C/c3ccc(C)s3)C2=O)c1	17%	14	?	-18%	14%	0%
COc1ccc(-n2c(-c3cccc(C)c3[N+](=O)[O-])n[nH]c2=S)cc1	11µM*	2	-5%	35%	-1%	-2%
Cc1cc(C)c(C#N)c(N2CCCC(C(N)=O)C2)n1 (stereo not given)	-1%	-1	-7%	-12%	-1%	3.5µM*
COc1cccc(C2OC(=O)c3ccccc3N2C(C)=O)c1OC(C)=O (stereo not given)	-3%	0	-2%	-15%	0%	37%
CCOC(=O)N1CCN(C(=O)c2cccn3c(=O)c4cc(Br)ccc4nc23)CC1	-5%	-1	1%	34%	-1%	-1%
CCCCCCc1cc2cc(S(=O)(=O)c3ccc(F)cc3)c(=O)oc2cc1O	8%	0	?	27%	3%	28µM*

High-throughput results: PubChem, National Center for Advancing Translational Sciences (NCATS)
